Source: PubChem BioAssay AID1159580 (chemical genetic matrix, 2015)
Where “and” joins values, the source holds several entries; their conditions need not be identical. Equal values may be shown once. Hit rate of the full screen: of about 5,500 compounds, about 2,000 (36%) were called active. Not shown: some 18% with an inconclusive outcome. Rule as the data show it: active = normalized growth mostly below about 0.91 (no sharp cut-off); inconclusive = no clear call, values can overlap the other calls; inactive = mostly above about 0.92. The list shows a part of the results.

Assay: chemical genetic growth profiling, strain panel (AID 1159580);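 also: tested at 20 µM; growth read once vehicle control cultures reached saturation at 30 °C; 1 = growth at the plate median or of vehicle wells; lower values mean less growth of the strain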
Conditions: S. cerevisiae deletion strains, growth OD

Measured: normalized growth

CC(=O)Nc1ccc(OC(=O)c2ccccc2O)cc1
inactive: locus YAL021C, strain ccr4, stronger effect = lower value 1 | locus YAL026C, strain drs2, stronger effect = lower value 0.949 | locus YAL030W, strain snc1, stronger effect = lower value 0.994 | locus YBL061C, strain skt5, stronger effect = lower value 0.972 | locus YBR171W, strain sec66, stronger effect = lower value 0.992 | locus YBR229C, strain ROT2, stronger effect = lower value 0.98 | locus YBR231C, strain swc5, stronger effect = lower value 0.992 | locus YBR279W, strain paf1, stronger effect = lower value 0.939 | locus YCL029C, strain bik1, stronger effect = lower value 0.954 | locus YCR088W, strain abp1, stronger effect = lower value 0.929 | locus YDL005C, strain med2, stronger effect = lower value 0.996 | locus YDL035C, strain GPR1, stronger effect = lower value 0.911 | locus YDL040C, strain nat1, stronger effect = lower value 0.99 | locus YDL074C, strain BRE1, stronger effect = lower value 0.788 | locus YDL101C, strain DUN1, stronger effect = lower value 0.947 | locus YDL185W, strain tfp1, stronger effect = lower value 0.954 | locus YDL192W, strain arf1, stronger effect = lower value 0.967 | locus YDR001C, strain nth1, stronger effect = lower value 0.959 | locus YDR069C, strain doa4, stronger effect = lower value 0.999 | locus YDR101C, strain arx1, stronger effect = lower value 0.937 | locus YDR137W, strain rgp1, stronger effect = lower value 0.958 | locus YDR162C, strain NBP2, stronger effect = lower value 0.943 | locus YDR297W, strain sur2, stronger effect = lower value 0.977 | locus YDR318W, strain mcm21, stronger effect = lower value 0.93 | locus YDR334W, strain swr1, stronger effect = lower value 0.962 | locus YDR335W, strain msn5, stronger effect = lower value 0.977 | locus YDR388W, stronger effect = lower value 0.944 | locus YEL003W, strain gim4, stronger effect = lower value 0.978 | locus YEL037C, strain rad23, stronger effect = lower value 0.968 | locus YEL061C, strain CIN8 (second series), stronger effect = lower value 0.971 | locus YEL061C, strain CIN8, stronger effect = lower value 0.98 | locus YER015W, strain faa2, stronger effect = lower value 0.934 | locus YER016W, strain bim1, stronger effect = lower value 0.933 | locus YER110C, stronger effect = lower value 0.951 | locus YER111C, strain swi4, stronger effect = lower value 0.991 | locus YER155C, strain BEM2, stronger effect = lower value 0.945 | locus YFR010W, strain ubp6, stronger effect = lower value 0.944 | locus YGL078C, strain dbp3, stronger effect = lower value 0.97 | locus YGL086W, strain mad1, stronger effect = lower value 0.935 | locus YGL167C, strain pmr1, stronger effect = lower value 1.01 | locus YGL173C, strain kem1, stronger effect = lower value 0.959 | locus YGL227W, strain vid30, stronger effect = lower value 0.959 | locus YGL248W, strain PDE1, stronger effect = lower value 0.904 | locus YHR013C, strain ard1, stronger effect = lower value 0.915 | locus YHR027C, strain rpn1, stronger effect = lower value 0.945 | locus YHR030C, strain SLT2, stronger effect = lower value 0.968 and 0.921 | locus YHR079C, strain IRE1 (second series), stronger effect = lower value 0.927 | locus YHR079C, strain IRE1, stronger effect = lower value 0.904 | locus YHR094C, strain hxt1, stronger effect = lower value 0.954 | locus YHR129C, strain ARP1, stronger effect = lower value 0.948 | locus YHR200W, strain rpn10, stronger effect = lower value 0.934 | locus YIL066C, strain RNR3, stronger effect = lower value 0.89 | locus YIL073C, strain SPO22, stronger effect = lower value 0.854 | locus YIL125W, strain kgd1, stronger effect = lower value 0.95 | locus YIR030C, strain dcg1, stronger effect = lower value 0.933 | locus YJL092W, strain hpr5, stronger effect = lower value 0.946 | locus YJL095W, strain BCK1 (second series), stronger effect = lower value 0.96 | locus YJL115W, strain asf1, stronger effect = lower value 0.989 | locus YJL129C, strain trk1, stronger effect = lower value 0.974 | locus YJL134W, strain LCB3, stronger effect = lower value 0.985 | locus YJL154C, strain vps35, stronger effect = lower value 0.985 | locus YJL166W, strain qcr8, stronger effect = lower value 0.952 | locus YJL168C, strain set2, stronger effect = lower value 0.958 | locus YJL187C, strain SWE1 (second series), stronger effect = lower value 0.93 | locus YJL187C, strain SWE1, stronger effect = lower value 0.985
0.738 (active) and 0.924 (inactive): locus YJL095W, strain BCK1, stronger effect = lower value
active: locus YBR009C, strain hhf1, stronger effect = lower value 0.862 | locus YBR021W, strain FUR4, stronger effect = lower value 0.807 | locus YBR023C, strain chs3, stronger effect = lower value 0.908 | locus YCL011C, strain gbp2, stronger effect = lower value 0.87 | locus YCL016C, strain dcc1, stronger effect = lower value 0.91 | locus YCL061C, strain MRC1, stronger effect = lower value 0.917 | locus YCL069W, strain vba3, stronger effect = lower value 0.908 | locus YDL134C, strain PPH21, stronger effect = lower value 0.878 | locus YDR159W, strain sac3, stronger effect = lower value 0.842 | locus YDR195W, strain ref2 1.15 [resistant] | locus YDR392W, strain spt3, stronger effect = lower value 0.712 | locus YDR502C, strain sam2, stronger effect = lower value 0.913 | locus YER155C, strain BEM2 (second series), stronger effect = lower value 0.765 | locus YER167W, strain BCK2, stronger effect = lower value 0.873 | locus YGL240W, strain doc1, stronger effect = lower value 0.882 | locus YGL253W, strain hxk2, stronger effect = lower value 0.879 | locus YGR078C, strain PAC10, stronger effect = lower value 0.848 | locus YGR135W, strain pre9, stronger effect = lower value 0.847 | locus YGR252W, strain gcn5, stronger effect = lower value 0.608 | locus YHR142W, strain chs7, stronger effect = lower value 0.803 | locus YJL164C, strain tpk1, stronger effect = lower value 0.897 | locus YJR043C, strain POL32, stronger effect = lower value 0.754
